Screening data deposited in PubChem by University of Kansas High Throughput Screening Laboratory.
Only a selection was taken, and hits are over-represented in it overall.
mHTT-CaM PPI inh – mHTT-calmodulin interaction abrogation | AlphaScreen His-mHTT/GST-CaM binding, luminescence | inhibition, % at 15 µM | actives 3.6% (n = 190,000);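 note: 0% = both proteins with DMSO and 100% = one protein alone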
Pf apPOL inh – Pf-apPOL DNA polymerase inhibition; Recombinant Pf-apPOL, molecular beacon fluorescence, 1.5 h; inhibition, % at 10 µM; actives 0.25% (n = 210,000); AID 1794808
An asterisk follows results filed as active; · = not tested or not shown; ! = not confirmed by another sample. Cut-off read from the data, not from the text of the source: active = inhibition above about 50%; inactive = the rest.

SMILES	mHTT-CaM PPI inh	Pf apPOL inh
Cn1c2c(c(=O)n(C)c1=O)C(c1ccc(Cl)cc1)C1=C(N2)c2ccccc2C1=O (centres undefined)	0.0	-8.4
CC(=O)NC(c1ccc(C(C)C)cc1)c1cc(Cl)c2cccnc2c1O (centres undefined)	100.0*	11.9
COC(=O)c1cc(S(=O)(=O)N2CCC(CN3CCc4ccccc4C3)CC2)cn1C	4.8	-2.9
O=C(NCc1csc(C2CCCN(C(=O)Cc3cccs3)C2)n1)C1CC1 (centres undefined)	1.0	-0.4
Cc1ccc(S(=O)(=O)N2CCN(C(=O)c3ccccc3)C2c2ccc(N(C)C)cc2)cc1 (centres undefined)	56.0*	-17.4
COc1cccc(C(=O)N2CCC(n3nc(-c4ccsc4)ccc3=O)CC2)c1	100.1*	-1.7
COc1ccc(-c2ccc3nc(C(=O)NCc4cccnc4)cn3c2)cc1	59.0*	3.6
O=C1c2ccccc2C(=O)c2c1ccc(C(=O)N1CCC3(CC1)OCCO3)c2NCCO	41.0	1.1
C=CCn1c(=N)c(C(=O)NCc2ccccc2)cc2c(=O)n3ccccc3nc21	-2.0	-3.4
CCCCC[C@@H](C)N1C[C@@H](COCc2ccccc2)Oc2cc(N3CC[C@@H](O)C3)ccc2S1(=O)=O	99.2*	-2.1
Cc1cccc(Nc2nc(-c3cccnc3)cs2)c1	8.1	-3.8
O=C(c1ccc2c(c1)C1C=CCC1C(c1ccc([N+](=O)[O-])cc1)N2)N1CCOCC1 (centres undefined)	70.0*	-12.0
Cc1ccc(C(=O)N2CCC(CC(=O)NCCCN(C)c3ccccc3)CC2)cc1	50.9*	-4.2
Cn1ccc2c(N(Cc3ccccc3)Cc3ccccc3)cc3c(c21)C1CCC3C1 (centres undefined)	12.2	-1.9
CN(C)c1ccc(/C=C/CN2CCN(Cc3ccccc3)CC2)cc1	56.0*	0.8
COc1cccc(CNc2nccc(-n3nc(C)cc3C)n2)c1	-4.9	-1.2
Cc1ccc(-n2cnc(C(=O)NCCC(C)C)n2)cc1	9.5	4.3
Cc1ccnc(NC(c2cccnc2)c2ccc3cccnc3c2O)c1 (centres undefined)	100.0*	4.3
COc1ccc(N(CC(=O)Nc2ccc(OCc3ccccc3)cc2)S(C)(=O)=O)cc1OC	26.2	-8.7
CCOc1ccc(/C=C2\N=C(c3ccc([N+](=O)[O-])cc3)OC2=O)cc1	2.0	0.6
COc1ccc(NC(=O)N2CCC3(CC2)Nc2cc(F)ccc2-n2cccc23)cc1	66.5*	-3.2
COc1ccccc1CC(=O)Nc1cc(C)ccn1	-1.7	-0.9
NC(=O)c1ccc(NS(=O)(=O)c2ccccc2[N+](=O)[O-])cc1	3.3	-2.4
Cc1nc(-c2ccc(-c3noc(COc4ccccc4)n3)cc2)cs1	-12.6	-3.2
COc1cccc(C2CC(=O)Nc3n[nH]c(-c4ccc(Cl)cc4)c32)c1 (centres undefined)	34.3	3.1
SMILES	mHTT-CaM PPI inh	Pf apPOL inh
Cc1cccc(CN2Cc3cccc4c3[C@H](C=CC4)CC2=O)c1	100.3*	-4.4
N#CC1=C(N)OC2=C(C(=O)CCC2)C1c1ccccc1 (centres undefined)	-6.2	-2.5
COc1ccc(C2C3CCCC=C3C(C#N)=C(N)C2(C#N)C#N)cc1 (centres undefined)	23.0	-1.3
COc1ccc(NCc2ccccc2Br)cc1OC	73.1*	6.1
Cc1ccc(/C=C2/N=C(c3c(-c4ccccc4)noc3C)OC2=O)cc1	-2.0	2.7
CC(C)n1c(C2CCN(C(=O)C3CCC3)C2)nc2ccncc21 (centres undefined)	1.5	-7.4
O=c1[nH]c(/C=C/c2cccnc2)nc2ccccc12	100.3*	-4.3
O=C(NCCc1ccccc1)c1ccc2c(c1)nc1n2CCCCC1	-1.9	-0.4
Cc1cccc(N2C(=O)NC(=O)/C(=C\c3cn(CC(=O)N4CCCC4)c4ccccc34)C2=O)c1C	5.0	-5.8
CC(C)Oc1ccc(C(=O)Nc2cc(-c3nc4ncccc4o3)ccc2Cl)cc1	6.0	-7.3
CCOc1ccc(NC(=O)c2cnccn2)cc1	0.2	-1.7
COc1ccc(C(=O)NCCc2ccc(F)cc2)c(OC)c1	-4.7	-3.9
N#CC1=C(N)OC2=C(C(=O)CC(c3ccccc3)C2)C1c1cccc(F)c1 (centres undefined)	9.6	-7.3
Cc1cccc(CN2CCCn3nc(C(=O)NCCc4cnc[nH]4)cc3C2=O)c1	-6.6	-4.1
O=C(NCCNC(=O)c1ccc(F)cc1F)c1ccc(NC(=O)C2CC2)cc1	-0.8	2.4
COc1ccc(/C=C2/SC(N3CCCCC3)=NC2=O)c(OC)c1	16.0	0.0
CC(C)CC1C(=O)N(Cc2cn(CCC3OCCO3)nn2)CCS(=O)(=O)N1Cc1ccc(-c2ccc(Cl)c(Cl)c2)cc1 (centres undefined)	71.8*	-4.8
COc1ccc(-c2c(C(=O)N(C)C)nc3ccccn23)cc1	-7.4	3.5
CCCOc1ccc(OCCSc2nc(N)cc(=O)[nH]2)cc1	0.3	2.9
CCOc1cc(/C=C2\C(=O)NN(c3ccc(C)c(C)c3)C2=O)cc(Cl)c1OCC	63.0*	-2.0
CCc1nc(-c2c(C)cc(C)nc2NC(=O)C2(c3ccccc3)CC2)no1	-4.4	-0.2
Cn1c(=O)c2c(nc(OCCc3ccccc3)n2Cc2ccccc2F)n(C)c1=O	-1.0	-0.8
COc1ccc(-c2cc(C(F)(F)F)n3nc(C(=O)O)c(Br)c3n2)cc1	65.0*	-0.7
Cc1cccn2c(=O)c3cc(C(=O)NC(C)c4ccccc4)c(=N)n(Cc4ccco4)c3nc12 (centres undefined)	51.0*	3.9
O=C1Cc2ccccc2C1=C1Cc2ccccc2C1	·	11.8
SMILES	mHTT-CaM PPI inh	Pf apPOL inh
O=C(Nc1cc(-c2ccco2)nn1CCO)c1cnccn1	92.2*	-1.2
N#CC1=C(N)n2c(s/c(=C\c3ccco3)c2=O)=C(C#N)C1c1ccco1 (centres undefined)	46.0	-3.9
O=C1CC(NCCc2ccccc2)C(=O)N1c1ccc(Br)cc1 (centres undefined)	1.3	-4.7
COc1cccc(N2CCN(S(=O)(=O)c3ccc(C)cc3)C(C)C2=O)c1 (centres undefined)	-5.5	-1.9
Clc1cc(-c2ccccn2)nc(-c2ccccn2)c1	75.5*	·
CC1(C)CC(=O)C2=C(C1)N=C1c3ccccc3C(=O)C1C2c1cccc(F)c1 (centres undefined)	10.0	-8.9
CCOC(=O)Nc1ccc2c(c1)N(C(=O)c1ccccc1)CCC2	-5.7	1.3
O=C1CCNc2c(Br)cc(Br)cc2N1	-9.4	·
O=C(Nc1c2c(nn1-c1ccc([N+](=O)[O-])cc1)CSC2)c1cccs1	55.0*	-3.6
COc1cc(/C=C2\SC(=O)N(c3ccccc3)C2=O)cc(Br)c1O	8.0	-6.2
N#Cc1c(SCC(=O)c2ccc(Cl)s2)sc2c(O)cc(=O)[nH]c12	62.7*	·
N#CC1=C(N)Oc2c(C=Nc3ccccc3)ccc(O)c2C1c1ccc([N+](=O)[O-])cc1 (centres undefined)	35.0	2.9
Cc1nc2ccc(Cl)cn2c(=O)c1NC(=O)c1ccc([N+](=O)[O-])cc1Cl	-16.4	-6.7
CCC(C)NC(=O)c1c[nH]n2c(=O)c(Cc3ccccc3Cl)c(C)nc12 (centres undefined)	59.0*	-4.2
Cc1nc2ccccc2c2c1C(=O)N(c1cccc(O)c1)C2=O	6.0	-5.0
COc1cccc(CC(=O)N2CCC3(CC2)NC(=O)N(Cc2ccc(C)cc2)C3=O)c1	14.1	-1.9
CC(C)CN1C(=O)c2ccccc2C1=O	-6.8	-6.2
O=c1[nH]c2ccc(S(=O)(=O)Nc3ccc(F)cc3Cl)cc2[nH]c1=O	3.0	4.5
Cc1ccc(-c2ncc(C(=O)N3CCCC3)c(N3CCCCC3)n2)cc1	22.1	-6.1
Cc1cccc(NC(=O)N2CCCC2c2ccc(F)cc2)c1 (centres undefined)	-5.9	-5.7
